# PubChem BioAssay AID504467 (National Center for Advancing Translational Sciences (NCATS), 2011)
# About 7,700 (2.3%) of roughly 330,000 compounds were called active. Not shown: some 26% with an inconclusive outcome. The call rests on the fitted dose curve; in most records, active means well fitted inhibition curve with a large enough effect; inconclusive means small, poorly fitted or top-dose-only effect, or effect the other way; inactive means flat fitted curve, though single readings scatter. The entries come from a sample that favours actives as a whole.
# Test: qHTS screen for small molecules that inhibit ELG1-dependent DNA repair in human embryonic kidney (HEK293T) cells expressing luciferase-tagged ELG1; further: nearly all actives have a fitted effect of over 55% in size
# Settings: HEK293T ELG1-luciferase reporter, luminescence, 16 h, DNA damage induced by 5-fluorouridine; series mostly up to 46.1 µM; activity change, negative = inhibition: at the top concentration
# Description: NIH Molecular Libraries Probe Production Network [MLPCN] NIH Chemical Genomics Center [NCGC] MLPCN Grant: 1 R03 MH092164-01 Assay Provider: Kyungjae Myung, NHGRI, NIH Keywords: MLPCN, qHTS, NCGC, genotoxicity, cancer Assay Overview: Cancer cells divide rapidly compared to normal cells in the body. During cell division, cancer cells need to duplicate their genome by DNA replication. The failure of genome duplication leads to cancer cells' death. Therefore, inhibitors of DNA replication could specifically kill cancer cells. Based on this concept, many chemotherapeutic agents were developed and have been used to treat cancer patients. However, there are a limited number of agents available in the clinical setting, and some of those that do exist have low efficacy and severe side effects. Therefore, if we can find the compounds that effectively block DNA replication either by directly damaging DNA or by inhibiting other cellular mechanisms, the options for cancer treatment will be broadened. With this in mind, we developed a quantitative high-throughput ELG1-luciferase reporter gene assay. Small molecules that specifically block ELG1 function in response to DNA damage can be identified by monitoring the suppression of luciferase activity. Since ELG1 defines a pathway for repairing DNA damage, agents blocking ELG1 function can be used to sensitize cancer cells to chemotherapeutic agents whose mechanism of action involves the induction of DNA damage.
# Assay Protocol Summary: For genotoxicity screening, 2,000 cells in 4 uL/well were dispensed into white, solid-bottom 1536-well plates using a solenoid-based dispenser. Following transfer of 1 uL 5-Fluorouridine and 23 nL compound or DMSO vehicle by a pin tool, the plates were incubated 16 hr at 37 °C and 5% CO2. 5 ul ONE-Glo (Promega) was then added to each plate and following a 30 min incubation at room temperature, luciferase activity was quantified on a ViewLux CCD-based plate reader.
# On the % scale 0 is the no-effect control and ±100 the full control effect; potency means the concentration at half of the fitted maximal effect.
SMILES,"activity change, negative = inhibition",Potency
C=CC[C@@H](CC(=O)NCCO)C(=O)N[C@H](C)COC(=O)[C@@H](CC=C)CC(=O)OC(C)(C)C,9.21% (inactive),–
O=C(Cc1ccccc1Cl)N1CCN(c2ccccn2)CC1,-17.5% (inactive),–
CCN(C(=O)COC(=O)CCOc1cccc(C)c1)c1c(N)n(Cc2ccccc2)c(=O)[nH]c1=O,2.9% (inactive),–
Cc1ccc(Cn2cc(C(=O)NN)c(=O)c3ccc(F)cc32)cc1,-19.1% (inactive),–
Nc1ncnc2c1ncn2[C@@H]1O[C@H](CNS(=O)(=O)c2ccc(-c3ccno3)s2)[C@@H](O)[C@H]1O,12.8% (inactive),–
Cc1ccc2nc(NC(=O)C3CCN(S(=O)(=O)c4ccc5c(c4)oc(=O)n5C)CC3)sc2c1,–,10.3 µM (active)
COC(=O)c1c(NC(=O)COC(=O)[C@@H](NS(=O)(=O)c2ccccc2)C(C)C)sc2c1CCC2,–,25.9 µM (active)
COc1ccc(Cc2nnc(N/N=C/c3ccccc3O)[nH]c2=O)cc1OC,–,4.11 µM (active)
Cc1cccc(C)c1Nc1nnc(SCC(=O)NCCCN2CCCC2=O)s1,-6.62% (inactive),–
COc1ccc(C)cc1NC(=O)C(OC(=O)c1cccc(S(=O)(=O)N(C)c2ccccc2)c1)c1ccccc1 (stereo not drawn),-3.11% (inactive),–
CCn1c(C(O)c2cc(OC)ccc2OC)nc2ccccc21 (stereo not drawn),-22% (inactive),–
CCOC(=O)C1=C(C)Nc2nc3ccccc3n2C1c1cccs1 (stereo not drawn),-0.153% (inactive),–
CSCCC(NS(=O)(=O)c1ccc(C)cc1)C(=O)NCCc1c[nH]c2ccccc12 (stereo not drawn),-7.72% (inactive),–
CC1=NN(Cc2ccccc2)C(=O)/C1=C/c1ccc(N(C)C)cc1,12.1% (inactive),–
N#C/C(=C\c1cccnc1)C(=O)Nc1ccc(SC(F)F)cc1,19.2% (inactive),–
CCC1=Nc2cc(C(=O)NCCN3CCCC3)ccc2Sc2ccc(C)cc21,-1.4% (inactive),–
Cc1nn(-c2ccccc2)c(C)c1C(=O)OCC(=O)NC(=O)NC1CCCCC1,-26.1% (inactive),–
COC(=O)c1cc(-c2cccs2)nc2ccccc12,2.19% (inactive),–
COC(=O)COc1ccc2oc(=O)cc(C)c2c1,5.41% (inactive),–
CC(=O)N1c2ccc(S(=O)(=O)N3CCCC(C(=O)NCc4ccc(Cl)cc4)C3)cc2CC1C (stereo not drawn),-15.6% (inactive),–
c1ccc(-c2oc3ncnc(N4CCOCC4)c3c2-c2ccccc2)cc1,2.31% (inactive),–
COc1ccc(NC(=O)C2=NNC(=O)CC2)cc1S(=O)(=O)N1CCCCC1,0.964% (inactive),–
CCOC(=O)C1CCN(Cc2ccc(-c3ccccc3)cc2)CC1,1.34% (inactive),–
COc1ccc(S(=O)(=O)Nc2ccc3oc(C)c(C(C)=O)c3c2)cc1,–,2.59 µM (active)

SMILES,"activity change, negative = inhibition",Potency
Cn1c(=O)c2c(nc(N/N=C/c3cccs3)n2Cc2ccc(Br)cc2)n(C)c1=O,–,20.6 µM (active)
COc1cc(NS(=O)(=O)c2ccccc2)ccc1-n1nc(C)cc1C,1.2% (inactive),–
O=C(N/N=C/c1ccc(O)c2ccccc12)c1cccnc1,-3.64% (inactive),–
O=C(Nc1ccccc1Cl)/C(Cl)=C(\Cl)S(=O)c1ccccc1 (stereo not drawn),–,9.2 µM (active)
COc1ccc(NC(=O)CSc2nnc(-c3cccs3)n2Cc2ccco2)cc1OC,–,20.6 µM (active)
CCOC(=O)C1=C(CCc2ccccc2)NC(=O)NC1c1ccc2ccccc2c1 (stereo not drawn),-12.5% (inactive),–
COc1ccc(OC)c(C(C)NC(=S)Nc2ccc(S(=O)(=O)Nc3ncccn3)cc2)c1 (stereo not drawn),0.963% (inactive),–
COc1cccc(NC(=O)C2CCCN(c3ncnc4c3nc3n4CCCCC3)C2)c1 (stereo not drawn),–,14.6 µM (active)
CC(NC(=O)c1ccccc1F)c1cccc2ccccc12 (stereo not drawn),18.6% (inactive),–
O=C(Nc1cc(Cl)ccc1N1CCOCC1)c1ccc(N2CCCC2=O)cc1,-24.4% (inactive),–
Cc1ccc(Oc2ccc(N)cc2)cc1,18.9% (inactive),–
Cc1ccc(-n2c(SCC(=O)NCCC3=CCCCC3)nc3n[nH]c(C)c3c2=N)cc1Cl,3.77% (inactive),–
COCCCNC(=O)CNC(=O)c1nn(-c2ccc(OC)cc2)c(=O)c2ccccc12,3.34% (inactive),–
CCOc1ccc(NC(=O)CSc2nc3ccccc3c(=O)n2Cc2cccs2)cc1,21% (inactive),–
CCc1ccccc1NC(=O)CN(C)C(=O)c1cc(C2CC2)nn1-c1ccccc1,-11.9% (inactive),–
COc1cccc(/C=C2\Sc3ccc(C(=O)NCC4CCCO4)cc3N(C)C2=O)c1 (stereo not drawn),–,20.6 µM (active)
Cc1ccc(S(=O)(=O)N2CCN(CC(=O)N/N=C/c3cc([N+](=O)[O-])ccc3Cl)CC2)cc1,-1.1% (inactive),–
Cc1onc(-c2ccccc2)c1C(=O)N=C(N)c1ccc(Cl)cc1,10.9% (inactive),–
COc1ccc(NC(=O)C(CC(C)C)NC(=O)C2CCC(C)CC2)cc1 (stereo not drawn),16.9% (inactive),–
Cc1cccc(-c2oc3ccc(-c4ccc5c(c4)OCO5)cc3c2C#Cc2cncn2C)c1,19.1% (inactive),–
Cc1ncoc1C(=O)N1CCCC(C(=O)c2ccc3c4c(cccc24)CC3)C1 (stereo not drawn),–,16.4 µM (active)
CCCCCCSc1ccc(-c2nc3ccc(Cl)cn3c2NCc2ccccc2)cc1,6.49% (inactive),–
COc1ccccc1CNC(=O)COn1nnc2ccc(S(=O)(=O)N3CCOCC3)cc21,-1.32% (inactive),–
Cn1c(=O)c2c(nc(NCCNC(=O)c3ccco3)n2Cc2ccccc2F)n(C)c1=O,-4.05% (inactive),–
